Among all 48,000 compounds or so, about 13,000 (27%) showed an effect of 50% or more. The list shows a part of the results.

The test concerns Wolbachia pipientis. Put plainly: Anti-Wolbachia Cell-Based Screen. As to conditions: 5 µM. More on the design: scale not given: in the data most compounds retested in dose-response had high values. In kind it is functional.
For the compound `Cc1nn(C)cc1-c1ccnc(N2CCN(c3cnccn3)CC2)n1`, the “Percent Effect” value came out at 17.52%.

`CCc1ccc(NC(=O)N2C[C@H]3C[C@H](C(=O)NC4CCC4)[C@@H](C2)O3)cc1`: the “Percent Effect” value came to 117.1%. Take `COCCN1CCC(NCc2cccc(F)c2)C1` (centres undefined): the “Percent Effect” value was found to be 4.631%. In the case of `CCN1CCn2c(C)cnc2C12CCN(C(=O)CC(C)C)CC2.O=C(O)C(F)(F)F.O=C(O)C(F)(F)F` it was -11.73%. The same measure for `Cc1cnc(N2CC3(CCN(S(=O)(=O)C4CC4)C3)C2)nc1.O=C(O)C(F)(F)F`: -3.978%; for `CCC(CC)c1cc(CNC(=O)N2CCC(CO)CC2)on1`: 3.231%; for `COCC(=O)NC(c1ccc(Cl)cc1)c1noc(C)n1` (centres undefined): 10.23%.

As for `CN1CCN(C(=O)[C@H]2C[C@H]3[C@H](CCN3Cc3cccs3)O2)CC1.O=C(O)C(F)(F)F.O=C(O)C(F)(F)F`, the “Percent Effect” value stood at 106.2%.

On to `Cc1nn(C)c(C)c1CN1CCCC1c1nccc(CN(C)C)n1` (centres undefined), for which the “Percent Effect” value came out at 96.16%.

As for `C/C(=C\c1ccccc1)CN1CCCC(c2nnc3n2CCNCC3)C1.Cl` (centres undefined), the “Percent Effect” value came out at 87.16%. The same measure for `CCn1c2c(ccc1=O)CC(NCc1cnn(C)c1)CC2` (centres undefined): 111.7%; for `Cc1nc(N2CCOCC2)nc2c1CN(C(=O)Cc1ccccn1)CC2`: 6.226%; for `CC(C)(C)c1cc(C(=O)N2CCOC(c3cnccn3)C2)[nH]n1` (centres undefined): 139%. The same measure for `Cn1ccnc1COc1ccc(NC(=O)CCC2CCCO2)cc1` (centres undefined): 7.737%.

On to `O=C(O)C(F)(F)F.O=C(O)C(F)(F)F.O=C1COC2(CCN(Cc3cccs3)CC2)CN1c1cccnc1`, for which the “Percent Effect” value is recorded as 97.28%.

Consider `Cc1ccc(C(O)CNC(=O)CCCc2ccccn2)o1` (centres undefined), for which the “Percent Effect” value is given as -12.57%. On to `Cc1ccc(C(CNC(=O)c2cc(CC(C)C)nn2C)N(C)C)cc1` (centres undefined), for which the “Percent Effect” value is -5.66%. As for `FC(F)(F)c1cc(NCCn2ncnn2)nc(-c2cccnc2)n1`, the “Percent Effect” value is reported as -6.298%. For the compound `O=C(Nc1ccc(F)cc1)C1CCN(Cc2noc(C3CC3)n2)CC1`, the “Percent Effect” value is reported as -24.67%.

Turning to `CC(C)c1nc(CN2CCCCC2Cn2cncn2)cs1` (centres undefined), the “Percent Effect” value came out at 82.22%. In the case of `CCC1=NN2C(=N)/C(=C\c3cccn3-c3ccc(Br)cc3)C(=O)N=C2S1` it was 83.94%; in that of `Cc1ccc(CN2CCC[C@]3(C(=O)O)CN(CC4CC4)C[C@@H]3C2)s1.O=C(O)C(F)(F)F.O=C(O)C(F)(F)F`, 98.43%. In the case of `CC(C)C(C)(C#N)NC(=O)Cn1cc(Cl)cn1` (centres undefined) it was -4.371%. Consider `O=C(O)C(F)(F)F.c1cncc(C2CC3(CCN(c4cnccn4)CC3)c3ccccc32)c1` (centres undefined), for which the “Percent Effect” value is listed as 23.08%. In the case of `CC(C)CN1CC(c2nc(C3CC3)n[nH]2)CC1=O` (centres undefined) it was 4.423%; in that of `CCS(=O)(=O)N1CC[C@@H]2[C@H](CC1)N(Cc1cccc(C)n1)CCS2(=O)=O.O=C(O)C(F)(F)F`, -2.049%; in that of `COC(=O)c1ccc(/C=C/c2ncc(C(=O)O)s2)cc1`, 5.854%.

For `CN(Cc1cc[nH]n1)C(=O)c1cccc(CCC(C)(C)O)c1`, the “Percent Effect” value is listed as -7.029%. The same measure for `Cc1nc(CN(C)C(=O)Nc2cccc(COC(C)C)c2)no1`: -5.04%; for `CCS(=O)(=O)c1ccccc1C(=O)NCC1Cc2ccccc2O1` (centres undefined): -9.446%. On to `CCc1ccc(CN2CCC3(CCCN(C(=O)c4cnccn4)C3)C2)o1.O=C(O)C(F)(F)F` (centres undefined), for which the “Percent Effect” value was determined as 23.64%. The same measure for `Cc1nc2n(n1)CC(NCc1nc3ccccc3o1)CC2` (centres undefined): 12.54%; for `O=C(NC[C@@H]1CCCO1)c1cccnc1N1CCCC1c1ccccc1` (some centres undefined): 120.1%. In the case of `CCOCc1cnc2n1CCN(C(=O)Cc1cccs1)C2C` (centres undefined) it was 1.059%; in that of `CCS(=O)(=O)NCc1cc(Br)c(OC)c(OC)c1`, -0.2028%. The same measure for `CC(Sc1nncn1C)C(=O)NCCCOc1ccc(F)cc1` (centres undefined): 7.065%; for `Cn1nnc2cc(C(=O)NS(=O)(=O)Cc3ccc(F)cc3)ccc21`: -12.26%; for `CN(C)C(=O)c1cc(NC(=O)N2CCCC(C(F)(F)F)C2)ccn1` (centres undefined): -9.482%.

As to `O=C(NC[C@H]1OC[C@@H](NCc2ccccc2F)[C@@H]1O)c1ccc(F)cc1`, the “Percent Effect” value is listed as -2.288%.

`Cc1ncc2c(n1)CCN(C(C(N)=O)c1ccccc1)C2` (centres undefined): the “Percent Effect” value is on record as -10.42%. With `Cc1cccn2cc(CC(=O)N3CCCC(n4cncn4)C3)nc12` (centres undefined), the “Percent Effect” value is 3.172%. Turning to `O=C(NCC1(c2ccc(F)cc2)CC1)N1CCC2(CCOC2)C1` (centres undefined), the “Percent Effect” value is recorded as -4.934%. In the case of `CN1CC(=O)N(C2CCNCC2)Cc2c(NC3CCC3)ncnc21` it was 106.1%.

Take `CCCS(=O)(=O)N1CCN(CC(F)(F)F)CC1`: the “Percent Effect” value worked out at 16.36%. The same measure for `CO[C@H]1C(=O)N(C)C2(CCNCC2)[C@@H]1C(=O)Nc1ccccc1`: 91.16%; for `Cc1nn(C)c(C)c1C1CCCN1C(=O)CCc1cscn1` (centres undefined): -3.183%; for `C1CCC(OCCN2CCN(CCOC3CCCCC3)CC2)CC1`: 16.33%.

For the compound `CCn1cnnc1C1CCN(C(=O)c2ccc(Cl)s2)CC1`, the “Percent Effect” value is given as 1.567%. In the case of `CCN(Cc1ccc2c(c1)OCO2)S(=O)(=O)N(C)C` it was 94.54%; in that of `CN(C)c1ncc(-c2ccc(NC(=O)[C@@H]3CCCCN3)cc2)cn1`, 109.4%.

For the compound `CNC(=O)[C@H]1C[C@@H]2CCN(CCc3ccccc3)C[C@@H]2O1.O=C(O)C(F)(F)F`, the “Percent Effect” value is -33.06%.

Take `CC(C)N(C)Cc1cnc2n1CCN(C(=O)c1cccs1)C2`: the “Percent Effect” value is 6.203%. In the case of `N#Cc1cccc(OCCCN2CCN(C(=O)c3ccoc3)CC2)c1` it was -11.27%; in that of `Cc1ncsc1CN1CC(C)(C2CC2)CC1=O` (centres undefined), -4.839%.

As to `Cc1c2ncn(CC(=O)N(C)C)c(=O)c2nn1C`, the “Percent Effect” value amounted to -2.054%.

On to `Cc1ccc(NC(=O)NCC2CCS(=O)(=O)C2)cc1Cl` (centres undefined), for which the “Percent Effect” value is 41.82%. In the case of `COC(=O)CN(C)C1CCc2ccccc21` (centres undefined), the “Percent Effect” value is given as -6.999%. In the case of `CCC(CN1CCCC1)NC(=O)C1(c2cccc(F)c2)CC1.O=C(O)CC(O)(CC(=O)O)C(=O)O` (centres undefined) it was 113.9%. As for `CCC(CO)N(Cc1ccsc1)CC1CC1` (centres undefined), the “Percent Effect” value is on record as -8.901%. Turning to `CNC(=O)[C@H]1C[C@@H]2CCN(Cc3nccs3)C[C@H]2O1.O=C(O)C(F)(F)F`, the “Percent Effect” value is given as -7.914%.

With `Cc1cc(NC(=O)Cn2cc(C#N)c(=O)c3cc(Br)ccc32)no1`, the “Percent Effect” value was -1.057%.

As for `COc1cc(-c2cc(=O)[nH]cn2)cc(OC)c1OC`, the “Percent Effect” value is reported as 108.3%. As to `Cc1ccc(S(=O)(=O)NC(=O)CCOCc2ccccc2)s1`, the “Percent Effect” value is 4.537%. The same measure for `CCc1ccsc1C(=O)NC(C#N)CC` (centres undefined): 105.4%.

With `COCCC(=O)N1CCCC1c1csc(Nc2ncccn2)n1` (centres undefined), the “Percent Effect” value stood at 107%.

Turning to `CCn1cc(CN2CCCN(C(=O)c3ccccc3OC)CC2)cn1`, the “Percent Effect” value was 106.4%.

As to `Cc1ccn(CCNc2ncnc3c2CCN(Cc2ncc[nH]2)CC3)n1`, the “Percent Effect” value was 5.519%.

Consider `NCC1Cc2cc(-c3nccc(N4CCC(O)CC4)n3)cc(F)c2O1` (centres undefined), for which the “Percent Effect” value turned out to be -9.833%.

As for `CCCC(C)NCc1cccnc1N1CCN(c2ccccn2)CC1` (centres undefined), the “Percent Effect” value was 8.499%. The same measure for `Cc1ccc(CN2CC[C@H]3O[C@@H](C(=O)N4CCCO4)CC[C@H]32)s1.O=C(O)C(F)(F)F`: -7.276%; for `Cc1ncn(-c2cc(N3CCN(S(C)(=O)=O)CC3)ncn2)c1C`: -0.4612%. As to `CCC(NC(=O)c1cnc(N(C)C)nc1C)c1ccc(S(C)(=O)=O)cc1` (centres undefined), the “Percent Effect” value is on record as -15.6%. The same measure for `CCC(CC)(CC)NC(=O)Nc1nnc(-c2ccccn2)s1`: -4.465%. In the case of `O=C(Nc1cccnc1)NC1CCN(c2ccccc2OC(F)F)C1` (centres undefined) it was -19.82%; in that of `O=C(CNC(=O)c1cc(Cl)ccn1)Nc1nccs1`, -9.837%; in that of `Cn1nc(C(=O)N2CCCC2)c2c1CN(CC1CCOCC1)C2`, -10.68%.

As to `O=C(COCC1CC1)Nc1cc(S(=O)(=O)NC2CC2)ccc1F`, the “Percent Effect” value turned out to be 1.35%.

In the case of `Cc1cc(C(=O)N2CCC3(CC2)COCCN(c2cccnc2)C3)[nH]n1.O=C(O)C(F)(F)F`, the “Percent Effect” value is -3.174%. The same measure for `Cc1cc2n(n1)CC(CNCCNC(=O)c1ccc(F)cc1)CN2` (centres undefined): -2.749%; for `COCc1nc(CNC2CSCCSC2)no1`: 8.788%; for `O=C(O)C(F)(F)F.O=S(=O)(c1ccc(F)cc1)N1CC[C@H]2[C@H]1CCN2c1ncccn1`: 5.126%. The same measure for `CCc1nnc2n1CCN(C(=O)c1cnc(-c3cccs3)s1)C2`: -0.7102%.

On to `CC(C)NC(=O)[C@@H](NC(=O)N1CCN(c2ccc(Cl)cc2)CC1)C(C)C`, for which the “Percent Effect” value was -4.425%. In the case of `COc1ccc(CN(C(=O)C2CCCO2)c2ccncc2)cc1` (centres undefined) it was -15.48%; in that of `CCc1nnc(C2Cc3ccccc3CN2Cc2cc(C)no2)o1` (centres undefined), -1.172%. Consider `CN1CCN(C[C@@H]2OC[C@H]3CN(Cc4ccsc4)CC[C@H]32)CC1.O=C(O)C(F)(F)F.O=C(O)C(F)(F)F.O=C(O)C(F)(F)F`, for which the “Percent Effect” value was -2.359%. As for `Cc1ccc(CN2CCC3(CC2)C(=O)N(CC(C)C)CCN3C)o1.O=C(O)C(F)(F)F.O=C(O)C(F)(F)F`, the “Percent Effect” value is on record as -29.49%. The same measure for `CN(CC(=O)Nc1nncs1)CC1CCCN1c1cccnn1` (centres undefined): -0.3075%; for `O=C(c1ccco1)N1CCC2(CCOC2)C1` (centres undefined): 5.675%.

`COCC(=O)N1CCC2(CCC2N(C)Cc2ccco2)CC1.O=C(O)C(F)(F)F` (centres undefined): the “Percent Effect” value turned out to be -4.207%. In the case of `Cc1cccc(OCC2CCCN(C(=O)CN(C)C3CCNCC3)C2)c1` (centres undefined) it was -1.159%; in that of `NC[C@H]1CC[C@H](C(NC(=O)CC2CCCC2)c2ccccn2)CC1` (some centres undefined), 151%; in that of `O=C(Cc1ccc(S(=O)(=O)C(F)F)cc1)N1CCC1`, -8.484%. Take `O=C(CCCn1nnc(-c2ccc(F)cc2)n1)N1CCOCC(CO)C1` (centres undefined): the “Percent Effect” value is -1.392%.

In the case of `CS(=O)(=O)N1CCC2(CC1)CN(CCn1cccn1)C(=O)CO2`, the “Percent Effect” value is on record as -11.65%. In the case of `CC(NC(=O)Cc1cccs1)c1nnc2n1CCCCC2` (centres undefined) it was -4.411%; in that of `COCCN(CCOC)C(=O)c1ccn(-c2ccc3ccccn23)n1`, 3.271%; in that of `CN1CCC2(COCCN(Cc3cccc(C#N)c3)C2)C1.O=C(O)C(F)(F)F.O=C(O)C(F)(F)F` (centres undefined), -6.492%. In the case of `Cc1ccc(CN2CCc3c(COCC4CC4)nn(C)c3C2)s1.O=C(O)C(F)(F)F` it was 115.6%.

As for `CCc1nnc(N2C[C@@H](CN(C)CCO)[C@@H](CO)C2)s1`, the “Percent Effect” value turned out to be -3.241%. Regarding `Cc1[nH]ccc1C(=O)N1CCCC(c2ccc(C(=O)O)cc2)C1` (centres undefined), the “Percent Effect” value was found to be 104%. The same measure for `Cc1ccc(-c2cn3c(n2)CO[C@@H](CNCc2cccnc2)C3)cc1`: 0.839%. In the case of `CC(CN1CCCC1)C(=O)N1CCC(c2nccn2CC2CC2)CC1` (centres undefined) it was -20.21%; in that of `CCC(N)C(=O)N1CCC(OCc2ccc(Cl)c(Cl)c2)CC1.Cl` (centres undefined), 104.6%.
